From PubChem BioAssay
CYP2C9 inh – blockers of cytochrome P450 2C9 activity – biochemical, luminescence, ADME assay, primary screen | P11712 | CYP2C9 Supersomes, luciferin-H conversion | inhibition, % at 5 µM | hit rate 20% among 96,000 | AID 777, 2007;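 active = blocking of liver enzyme CYP2C9 beyond about 50% at 5 µM, limit read from the data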
Target sequence (P11712 whole entry, looked up): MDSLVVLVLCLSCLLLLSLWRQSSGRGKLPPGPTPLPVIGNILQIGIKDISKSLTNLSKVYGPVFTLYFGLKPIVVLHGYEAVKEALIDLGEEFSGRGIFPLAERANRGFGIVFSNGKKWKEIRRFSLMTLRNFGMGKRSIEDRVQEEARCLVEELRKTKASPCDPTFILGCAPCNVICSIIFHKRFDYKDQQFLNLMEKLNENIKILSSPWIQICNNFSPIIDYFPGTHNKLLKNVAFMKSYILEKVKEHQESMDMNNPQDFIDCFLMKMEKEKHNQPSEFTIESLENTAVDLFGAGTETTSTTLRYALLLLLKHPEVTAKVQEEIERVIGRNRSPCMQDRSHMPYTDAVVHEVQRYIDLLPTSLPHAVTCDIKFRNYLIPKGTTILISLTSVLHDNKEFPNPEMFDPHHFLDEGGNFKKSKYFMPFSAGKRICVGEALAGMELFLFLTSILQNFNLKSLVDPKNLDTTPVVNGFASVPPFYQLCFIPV
CYP2C19 act – human CYP2C19 activators, primary screen, biochemical, luminescence; Cytochrome P450 2C19 (Homo sapiens), P33261; recombinant CYP2C19, luciferin-H EGE luminescence; stronger effect = higher value; 0 = fully inhibited enzyme, 1 = untreated enzyme; activation factor at 5 µM; 96,000 tested, under 10 active; AID 1025, 2008;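 active = activation factor of at least 2 at 5 µM in the primary screen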
sEH inh – soluble epoxide hydrolase inhibitors, primary screen, biochemical, human sEH | Bifunctional epoxide hydrolase 2 (Homo sapiens), P34913 | recombinant human sEH enzymatic activity assay | inhibition, % at 2 µM | hit rate 0.34% among 91,000 | AID 707, 2007; in the data active = inhibition above about 80%
sEH activator – soluble epoxide hydrolase activators, primary screen, biochemical, human sEH; Bifunctional epoxide hydrolase 2 (Homo sapiens), P34913; activation, % at 2 µM; purified human sEH enzymatic activity, activator screen; AID 717, 2007; hit rate 0.04% among 91,000; in the data active = activation above about 37%
CYP2C19 inh – blockers of cytochrome P450 2C19 activity – biochemical, luminescence, ADME assay, primary screen | CYP2C19 Supersomes, luciferin-H EGE luminescence, 30 min | inhibition, % at 5 µM | hit rate 21% among 96,000;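 active = CYP2C19 inhibition above a set limit at 5 µM in the primary screen, cut at about 50% in these data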
CYP2C9 act – human CYP2C9 activators, primary screen, biochemical, luminescence. hit rate 1.4% among 96,000. Cytochrome P450 2C9 (Homo sapiens), P11712. activation factor at 5 µM. recombinant CYP2C9, luciferin-H conversion; stronger effect = higher value; factor 1 = untreated enzyme, 0 = blocked. AID 1024, 2008;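 active = activation factor of 2 or more for CYP2C9 at a 5 µM dose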
Hits are given with their value. Only some compounds are listed: those with a hit (about 27% of all), similar ones and a draw of the others.

CCOC(=O)CN1C(=O)C2(OCCCO2)c2ccccc21 was read as CYP2C9 inh inactive, CYP2C19 act inactive, sEH inh inactive, sEH activator inactive, CYP2C19 inh inactive and CYP2C9 act inactive.
Screening COCCN=C1Sc2nc3c(C)cccc3cc2CN1Cc1ccco1 returned CYP2C9 inh 57, CYP2C19 act inactive, sEH inh inactive, sEH activator inactive, CYP2C19 inh inactive and CYP2C9 act inactive.
`C=CCN=C1SC(CC)C(=O)N1S(=O)(=O)c1ccc(C)cc1` (centres undefined) gave CYP2C9 inh inactive, CYP2C19 act inactive, sEH inh inactive, sEH activator inactive, CYP2C19 inh 84.4 and CYP2C9 act inactive.
For CC(=O)Nc1ccc(N2CCN(C(=O)c3cccs3)CC2)cc1 the results were CYP2C9 inh inactive, CYP2C19 act inactive, CYP2C19 inh inactive and CYP2C9 act inactive.
For COC(=O)c1ccc(CSc2ncnc3ccccc23)o1 the results were CYP2C9 inh inactive, CYP2C19 act inactive, sEH inh inactive, sEH activator inactive, CYP2C19 inh 69.8 and CYP2C9 act inactive.
`CCCc1nc2ccccc2c(=O)n1/N=C/c1c(C)[nH]n(-c2ccc(C)cc2)c1=O` gave CYP2C9 inh 67, CYP2C19 act inactive, CYP2C19 inh inactive and CYP2C9 act inactive.
`CCCCOc1ccc(CSc2nncn2N)cc1` gave CYP2C9 inh inactive, CYP2C19 act inactive, sEH inh inactive, sEH activator inactive, CYP2C19 inh inactive and CYP2C9 act inactive.
Screening CCc1ccccc1N1C(=O)C2CC(C)=C(C)CC2C1=O (centres undefined) returned CYP2C9 inh 51.4, CYP2C19 act inactive, sEH inh inactive, sEH activator inactive, CYP2C19 inh inactive and CYP2C9 act inactive.
Cc1ccsc1/C=C/c1ccc2cccc(O)c2n1 was read as CYP2C9 inh 73, CYP2C19 act inactive, sEH inh inactive, sEH activator inactive, CYP2C19 inh 57 and CYP2C9 act inactive.
`COc1cc2c(cc1NC(=O)CN(C)Cc1nc3ccccc3c(=O)[nH]1)oc1ccccc12` gave CYP2C9 inh inactive, CYP2C19 act inactive, CYP2C19 inh inactive and CYP2C9 act inactive.
`Cc1cc(C)nc(-n2nc(C)c(Sc3ccc(F)cc3)c2N)n1` gave CYP2C9 inh 66, CYP2C19 act inactive, sEH inh inactive, sEH activator inactive, CYP2C19 inh 79 and CYP2C9 act inactive.
CC1CCN(CCCn2c(=S)[nH]c3ccc(N4CCOCC4)cc3c2=O)CC1 was read as CYP2C9 inh inactive, CYP2C19 act inactive, sEH inh inactive, sEH activator inactive, CYP2C19 inh inactive and CYP2C9 act inactive.
For CCS(=O)(=O)Nc1ccc(C(=O)c2ccccc2)cc1 the results were sEH inh inactive and sEH activator inactive.
O=C(Nc1cccc(C(F)(F)F)c1)c1cc(-c2cccs2)on1 was read as CYP2C9 inh inactive, CYP2C19 act inactive, CYP2C19 inh inactive and CYP2C9 act 2.5.
Screening CC(C)CC(NC(N)=O)C(=O)OCC(=O)NC(=O)NC1CCCC1 (centres undefined) returned CYP2C9 inh inactive, CYP2C19 act inactive, sEH inh inactive, sEH activator inactive, CYP2C19 inh 57.2 and CYP2C9 act inactive.
Screening CC(=O)c1cn(CC(=O)Nc2ccc(C)cc2C)c2ccccc12 returned sEH inh inactive and sEH activator inactive.
Cc1nc(-c2cccc(S(=O)(=O)N3CC(C)CC(C)C3)c2)cs1 (centres undefined) was read as CYP2C9 inh inactive, CYP2C19 act inactive, sEH inh inactive, sEH activator inactive, CYP2C19 inh inactive and CYP2C9 act inactive.
`CCc1nnc(SCCSc2nnc(CC)n2N)n1N` gave CYP2C9 inh inactive, CYP2C19 act inactive, sEH inh inactive, sEH activator inactive, CYP2C19 inh inactive and CYP2C9 act inactive.
`COc1ccccc1-c1cc2ccccc2[nH]1` gave sEH inh inactive and sEH activator inactive.
